Laboratory results published in PubChem BioAssay AID1159580 (chemical genetic matrix, 2015).
“And” between values parts separate entries of the source, which are not always exact repeats. Equal values may be shown once. About 2,000 (36%) of roughly 5,500 compounds were called active. Not shown: some 18% with an inconclusive outcome. No stated cut-off is given here; in the data, active means normalized growth mostly below about 0.91 (no sharp cut-off); inconclusive means no clear call, values can overlap the other calls; inactive means mostly above about 0.92. Some of the results follow.

Assay: chemical genetic growth profiling, strain panel (AID 1159580);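 further: tested at 20 µM; growth read once vehicle control cultures reached saturation at 30 °C; 1 = growth at the plate median or of vehicle wells; lower values mean less growth of the strain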
Conditions: S. cerevisiae deletion strains, growth OD

Measured: normalized growth

ClC1C(Cl)C(Cl)C(Cl)C(Cl)C1Cl (stereo unspecified)
active: locus YBR009C, strain hhf1, active compounds read low 0.831 | locus YCL016C, strain dcc1, active compounds read low 0.898 | locus YCL029C, strain bik1, active compounds read low 0.906 | locus YCL061C, strain MRC1, active compounds read low 0.894 | locus YDR137W, strain rgp1, active compounds read low 0.606 | locus YDR159W, strain sac3, active compounds read low 0.703 | locus YDR392W, strain spt3, active compounds read low 0.295 | locus YER155C, strain BEM2 (second series), active compounds read low 0.306 | locus YER167W, strain BCK2, active compounds read low 0.84 | locus YGL240W, strain doc1, active compounds read low 0.774 | locus YHR094C, strain hxt1, active compounds read low 0.923 | locus YHR142W, strain chs7, active compounds read low 0.805 | locus YIL125W, strain kgd1, active compounds read low 0.906 | locus YJL129C, strain trk1, active compounds read low 0.783 | locus YJL166W, strain qcr8, active compounds read low 0.728
inactive: locus YAL013W, strain DEP1, active compounds read low 0.981 | locus YAL021C, strain ccr4, active compounds read low 0.997 | locus YAL026C, strain drs2, active compounds read low 0.988 | locus YAL030W, strain snc1, active compounds read low 0.98 | locus YBL061C, strain skt5, active compounds read low 0.965 | locus YBR021W, strain FUR4, active compounds read low 0.985 | locus YBR023C, strain chs3, active compounds read low 0.965 | locus YBR171W, strain sec66, active compounds read low 0.956 | locus YBR229C, strain ROT2, active compounds read low 0.962 | locus YBR231C, strain swc5, active compounds read low 0.913 | locus YBR279W, strain paf1, active compounds read low 0.971 | locus YCL011C, strain gbp2, active compounds read low 0.931 | locus YCL069W, strain vba3, active compounds read low 0.986 | locus YCR088W, strain abp1, active compounds read low 0.965 | locus YDL005C, strain med2, active compounds read low 1.01 | locus YDL035C, strain GPR1, active compounds read low 0.976 | locus YDL040C, strain nat1, active compounds read low 0.986 | locus YDL074C, strain BRE1, active compounds read low 0.939 | locus YDL101C, strain DUN1, active compounds read low 0.964 | locus YDL134C, strain PPH21, active compounds read low 0.963 | locus YDL185W, strain tfp1, active compounds read low 0.926 | locus YDL192W, strain arf1, active compounds read low 0.942 | locus YDR001C, strain nth1, active compounds read low 0.964 | locus YDR069C, strain doa4, active compounds read low 0.989 | locus YDR101C, strain arx1, active compounds read low 0.956 | locus YDR150W, strain NUM1, active compounds read low 0.942 | locus YDR162C, strain NBP2, active compounds read low 0.969 | locus YDR195W, strain ref2 1.07 | locus YDR297W, strain sur2, active compounds read low 0.97 | locus YDR318W, strain mcm21, active compounds read low 0.926 | locus YDR334W, strain swr1, active compounds read low 0.976 | locus YDR335W, strain msn5, active compounds read low 1 | locus YDR388W, active compounds read low 0.935 | locus YDR502C, strain sam2, active compounds read low 0.937 | locus YEL003W, strain gim4, active compounds read low 0.982 | locus YEL037C, strain rad23, active compounds read low 0.973 | locus YEL061C, strain CIN8 (second series), active compounds read low 0.99 | locus YEL061C, strain CIN8, active compounds read low 0.953 | locus YER015W, strain faa2, active compounds read low 0.982 | locus YER016W, strain bim1, active compounds read low 0.98 | locus YER110C, active compounds read low 0.935 | locus YER111C, strain swi4, active compounds read low 0.933 | locus YER155C, strain BEM2, active compounds read low 0.959 | locus YFR010W, strain ubp6, active compounds read low 0.983 | locus YGL078C, strain dbp3, active compounds read low 0.933 | locus YGL086W, strain mad1, active compounds read low 0.933 | locus YGL167C, strain pmr1, active compounds read low 0.974 | locus YGL173C, strain kem1, active compounds read low 0.96 | locus YGL227W, strain vid30, active compounds read low 0.954 | locus YGL248W, strain PDE1, active compounds read low 0.954 | locus YGL253W, strain hxk2, active compounds read low 0.976 | locus YGR078C, strain PAC10, active compounds read low 0.954 | locus YGR135W, strain pre9, active compounds read low 0.947 | locus YGR229C, strain SMI1, active compounds read low 0.954 | locus YGR252W, strain gcn5, active compounds read low 1.12 | locus YHR013C, strain ard1, active compounds read low 0.866 | locus YHR027C, strain rpn1, active compounds read low 0.988 | locus YHR030C, strain SLT2, active compounds read low 0.945 and 0.982 | locus YHR079C, strain IRE1 (second series), active compounds read low 0.927 | locus YHR079C, strain IRE1, active compounds read low 0.985 | locus YHR129C, strain ARP1, active compounds read low 0.958 | locus YHR200W, strain rpn10, active compounds read low 0.922 | locus YIL066C, strain RNR3, active compounds read low 0.955 | locus YIL073C, strain SPO22, active compounds read low 0.906 | locus YIR030C, strain dcg1, active compounds read low 0.945 | locus YJL092W, strain hpr5, active compounds read low 0.95 | locus YJL095W, strain BCK1 (second series), active compounds read low 0.931 | locus YJL095W, strain BCK1, active compounds read low 0.871 and 0.984 | locus YJL115W, strain asf1, active compounds read low 1.01 | locus YJL134W, strain LCB3, active compounds read low 0.955 | locus YJL154C, strain vps35, active compounds read low 0.982 | locus YJL164C, strain tpk1, active compounds read low 0.925 | locus YJL168C, strain set2, active compounds read low 0.943 | locus YJL187C, strain SWE1 (second series), active compounds read low 0.959 | locus YJR043C, strain POL32, active compounds read low 0.965 | locus YJR066W, strain TOR1, active compounds read low 0.939
